Measured values as given in PubChem BioAssay (NCI).
About 83,000 compounds went through this panel and 20% of them were active in at least one assay; those are over-represented in the sample as a whole.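 Negative percent growth values reflect cell death: -40 means 40% of the cells present at the start died, and -100 means all died.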 Values without a mark were called inactive. Activity calls are given as the source filed them. How the source made its calls: active means growth percent below 10; inactive means the rest.

Tests used:
Experiment in all cases: NCI-60 one-dose screen, 48 h (100 = growth as untreated, 0 = no growth, -100 = all killed)
HT29 colon = conditions: 10 µM unless noted
SNB-75 CNS = conditions: 10 µM unless noted
SNB-19 CNS = conditions: 10 µM unless noted
U251 CNS = conditions: 10 µM unless noted
PC-3 prostate = conditions: 10 µM unless noted
UACC-62 melanoma = conditions: 10 µM unless noted
LOX IMVI melanoma = conditions: 10 µM unless noted
SK-MEL-28 melanoma = conditions: 10 µM
SK-MEL-2 melanoma = conditions: 10 µM unless noted
EKVX NSCLC = conditions: 10 µM unless noted
SN12C renal = conditions: 10 µM unless noted
UO-31 renal = conditions: 10 µM unless noted
TK-10 renal = conditions: 10 µM unless noted
ACHN renal = conditions: 10 µM unless noted
CAKI-1 renal = conditions: 10 µM unless noted
A498 renal = conditions: 10 µM unless noted
CCRF-CEM leukemia = conditions: 10 µM unless noted
MOLT-4 leukemia = conditions: 10 µM unless noted
SR leukemia = conditions: 10 µM unless noted
SK-MEL-5 melanoma = conditions: 10 µM unless noted

Row | Structure (SMILES) | growth (HT29 colon) | growth (SNB-75 CNS) | growth (SNB-19 CNS) | growth (U251 CNS) | growth (PC-3 prostate) | growth (UACC-62 melanoma) | growth (LOX IMVI melanoma) | growth (SK-MEL-28 melanoma) | growth (SK-MEL-2 melanoma) | growth (EKVX NSCLC) | growth (SN12C renal) [%] | growth (UO-31 renal) | growth (TK-10 renal) | growth (ACHN renal) [%] | growth (CAKI-1 renal) | growth (A498 renal) | growth (CCRF-CEM leukemia) | growth (MOLT-4 leukemia) | growth (SR leukemia) | growth (SK-MEL-5 melanoma)
1 | COc1ccc(N2C(=O)CC(c3cc(OC)c(OC)c(OC)c3)C3C2=NC(=O)N3C)cc1 (stereo not given) | 104% | 99.5% | 102% | 110% | 100% | 104% | 103% | 108% | 116% | 102% | 102 | 89.9% | 103% | 106 | 95.1% | 102% | 109% | 114% | 126% | –
2 | CCOC(=O)c1c2c(n3cccc(Cl)c13)C(=O)c1ncccc1C2=O | 69.3% | 78.2% | 45.9% | 36% | 53% | 55.9% | – | 87.5% | 103% | 75.7% | 16.6 | 43.9% | 75.6% | 26.4 | 25.8% | 79.3% | 84.2% | 95.8% | 58.3% | –
3 | COc1ccc(CCN2C(=O)CCSC2=S)cc1 | 18% | 54.1% | 84% | 92.2% | – | 77.1% | 8% (active) | 77.7% | 85.4% | 101% | 46.4 | 59.9% | 39.1% | 42.3 | 44.8% | 82.9% | 30% | 64.1% | 18.1% | 94.1%
4 | COc1ccc(C2=NN(/C=C3\SC(=O)NC3=Nc3ccc(F)cc3)C(c3ccc(F)cc3)C2)cc1 (stereo not given) | 98.8% | 96.5% | 95.1% | 94.1% | – | 95.4% | 97.6% | 103% | 102% | 82.2% | 98.3 | 73.4% | 87.9% | 93.7 | 89.1% | 93.8% | 102% | 98.4% | 106% | 92%
5 | CN(C)/C=C1\SC(=Nc2ccc(Cl)cc2)NC1=O | 110% | 96.4% | 102% | 99.7% | – | 95.2% | 101% | 101% | 104% | 95.6% | 92.1 | 90.4% | 111% | 103 | 96.1% | 94.6% | 106% | 101% | 123% | 97%
6 | COc1ccc(S(=O)(=O)N(Cc2ccc3c(n2)C=CC(C)(C)O3)C2CCC2)cc1OC | 3.8% (active) | -12.5% (active) | 8.75% (active) | 0.365% (active) | -3.05% (active) | -14.7% (active) | -40.6% (active) | -18.8% (active) | -37.5% (active) | -22.5% (active) | – | -10.2% (active) | -8.7% (active) | 13.4 | -28.2% (active) | -25.4% (active) | -19% (active) | -14.3% (active) | -40% (active) | –
7 | Clc1ccc(Nc2scc3[n+]2CCC3)cc1 | 106% | 94.3% | 98.4% | 98% | 89.2% | 87.3% | 102% | 100% | 106% | 60.3% | 98.2 | 81.3% | 111% | 104 | 84.8% | 82.5% | 95.8% | 94.6% | 113% | –
8 | Cc1nc(Nc2ccccn2)sc1C(=O)/C=C/c1ccc(Cl)cc1 | 5.45% (active) | 11.9% | 32.7% | 14.8% | – | 48.2% | 15.8% | 61.8% | 31.6% | 27.8% | 32 | 28.6% | 61.5% | 23.2 | 27.9% | 6.49% (active) | 17.1% | 17.2% | 15.6% | -32.4% (active)
9 | COc1cc([C@@H]2NC(=O)NC(C)=C2C(=O)Nc2nc(-c3ccc(Cl)cc3)cs2)ccc1O | 108% | 87.3% | 113% | 97.9% | 88.9% | 91.6% | 94.2% | 110% | – | 91.1% | 97.4 | 69% | 103% | 98.3 | 83% | 102% | 132% | 100% | 106% | –
10 | CCOC(=O)C(CC(=O)O)=C(C(=O)OCC)C(=O)OCC | 134% | 91.8% | 109% | – | 112% | 113% | 106% | 101% | 128% | – | 104 | 98.8% | 120% | 105 | 99.6% | 104% | 110% | 95.8% | 95.8% | –
11 | CCOC(=O)c1ccc(N=Cc2sc(=O)[nH]c2O)cc1 | 104% | 84.9% | 91.9% | 97.3% | – | 91.2% | 93.6% | 105% | 94.5% | 93.4% | 95.3 | 83.1% | 98.4% | 90.3 | 88.1% | 110% | 101% | 99.9% | 117% | 99.8%
12 | COc1ccc(CCN2C(=O)/C(=C/c3ccc(C4Oc5ccccc5C5CC(c6cccc(OC)c6)=NN54)cc3)SC2=S)cc1 (stereo not given) | 104% | 90.5% | 99.1% | 101% | – | 102% | 96.4% | 101% | 99.8% | 94.4% | 101 | 82% | 103% | 98.3 | 95.7% | 106% | 98.8% | 104% | 115% | 99%
13 | O=C(Nc1ncc(Cc2cccc(C(F)(F)F)c2)s1)C1COc2ccccc2O1 (stereo not given) | 84.9% | 83.3% | 89.9% | 83.8% | – | 65.3% | 94.8% | – | – | 75.5% | 88.8 | 73.7% | 97.1% | 97.4 | 84.2% | 106% | 86.7% | 80.2% | 106% | 89.8%
14 | COc1cccc(C2=NN3C(C2)c2ccccc2OC3c2ccc(/C=C3\SC(=O)NC3=O)cc2)c1 (stereo not given) | 111% | 95% | 105% | 102% | – | 104% | 70.5% | 104% | – | 85.4% | 101 | 73.2% | 102% | 98.7 | 96.4% | 88.6% | 97.1% | 96.9% | 120% | 91.8%
15 | Cc1cc(OC(=O)c2ccc([N+](=O)[O-])cc2)nc2[nH]c(=O)sc12 | 105% | 90.6% | 98.6% | 97.1% | – | 102% | 98.8% | 109% | – | 92.1% | 101 | 82.1% | 103% | 103 | 91.5% | 104% | 106% | 101% | 108% | 100%
16 | Nc1ccc(C2c3ccccc3Oc3ccccc32)cc1 | 99.3% | 84.5% | 105% | 93.3% | 90% | 94.8% | – | 114% | 110% | 86.3% | 98.5 | 81.7% | – | 97.6 | 87.2% | 124% | 94.8% | 83% | 97.8% | –
17 | O=c1oc2ccc(I)cc2c(=O)n1-c1ccc(F)cc1F | 107% | -13.4% (active) | 14.7% | 8.66% (active) | 3.58% (active) | 0.781% (active) | – | 18.9% | -17.3% (active) | 59.2% | 10.9 | 7.61% (active) | 11.6% | 19.6 | -17.5% (active) | -43.9% (active) | 17.2% | 13.8% | – | –
